Among the test systems are HCT-15 colon; HT29 colon; SNB-75 CNS; SNB-19 CNS; U251 CNS; PC-3 prostate; SK-MEL-5 melanoma; UACC-62 melanoma; LOX IMVI melanoma; SK-MEL-28 melanoma; SK-MEL-2 melanoma; EKVX NSCLC; SN12C renal; UO-31 renal; TK-10 renal; ACHN renal; CAKI-1 renal; CCRF-CEM leukemia; MOLT-4 leukemia.
Assay in all cases: NCI-60 one-dose screen, 48 h (100 = growth as untreated, 0 = no growth, -100 = all killed)
Common to all, as to settings: 10 µM unless noted

About 83,000 compounds went through this panel and 20% of them were active in at least one assay; those are over-represented in the sample as a whole.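 Single-concentration screen, 48 h exposure, 96-well plates. Endpoint: percent growth. Below 10 = active.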 Unmarked numbers belong to inactive results. Calls of active or inactive are those of the source.

Turning to `C=C(C)[C@@H]1CC[C@]2(C(=O)N3CCN(C)CC3)CC[C@]3(C)[C@H](CC[C@@H]4[C@@]5(C)C/C(=C/c6cccnc6)C(=O)C(C)(C)[C@@H]5CC[C@]43C)[C@@H]12`, the growth is 44.5% in the test with HCT-15 colon; 20.9% in the test with HT29 colon; 79.7% in the test with SNB-75 CNS; 68.7% in the test on SNB-19 CNS; 52.3% in the test on U251 CNS; 18.6% in the test on PC-3 prostate. The growth in the test on SK-MEL-5 melanoma was 68.6%; in the test on UACC-62 melanoma, 81.4%; with LOX IMVI melanoma, 78.7%; in the test with SK-MEL-28 melanoma, 83.1%; in the test with SK-MEL-2 melanoma, 82.8%; in the test with EKVX NSCLC it was 83.8%. Further, the growth was 57.6% in the test with SN12C renal; 57.2% in the test with UO-31 renal; 101% with TK-10 renal; 71.7% in the test with ACHN renal; 79.8% in the test with CAKI-1 renal; 28.9% in the test with CCRF-CEM leukemia. In addition, the growth with MOLT-4 leukemia was 14.9%.
With `C=C(C)[C@@H]1CC[C@]2(C(=O)N3CCN(C)CC3)CC[C@]3(C)[C@H](CC[C@@H]4[C@@]5(C)C/C(=C/c6ccncc6)C(=O)C(C)(C)[C@@H]5CC[C@]43C)[C@@H]12`, the growth with HCT-15 colon is 35.8%; with HT29 colon, 15.8%; in the test with SNB-75 CNS, 87.9%; in the test on SNB-19 CNS, 64.2%; in the test with U251 CNS, 47%; in the test with PC-3 prostate it was 23.7%. Moreover, the growth is 59.8% in the test on SK-MEL-5 melanoma; 71% in the test with UACC-62 melanoma; 55.9% in the test with LOX IMVI melanoma; 76.9% with SK-MEL-28 melanoma; 64.6% with SK-MEL-2 melanoma; 77.3% in the test on EKVX NSCLC. The growth with SN12C renal was 47.1%; in the test on UO-31 renal it was 48%; in the test with TK-10 renal it was 89.4%; with ACHN renal, 60.9%; in the test with CAKI-1 renal, 71.1%; in the test with CCRF-CEM leukemia, 24.7%. Besides, in the test with MOLT-4 leukemia, the growth is 3.16% (active).
As for `Nc1c(C(=O)Nc2cccc3cnccc23)sc2nc3c(cc12)CN(Cc1ccccc1)CC3`, the growth is 107% in the test on HCT-15 colon; 108% in the test with HT29 colon; 96.5% in the test on SNB-75 CNS; 99.6% in the test with SNB-19 CNS; 108% with U251 CNS; 91.3% in the test with PC-3 prostate. In addition, the growth was 98.8% with SK-MEL-5 melanoma; 96.4% in the test on UACC-62 melanoma; 103% with LOX IMVI melanoma; 111% in the test with SK-MEL-28 melanoma; 116% in the test on SK-MEL-2 melanoma; 101% in the test on EKVX NSCLC. Besides, the growth was 97.5% in the test with SN12C renal; 75.5% in the test with UO-31 renal; 140% in the test with TK-10 renal; 99.9% with ACHN renal; 90.1% in the test with CAKI-1 renal; 109% in the test with CCRF-CEM leukemia. Also, the growth in the test on MOLT-4 leukemia was 107%.
Turning to `O=C(O)c1ccc(-c2nn(-c3ccc(C(F)(F)F)cc3)cc2CNc2ccc(Oc3ccccc3)cc2)cc1`, the growth in the test with HCT-15 colon is 43.2%; in the test on HT29 colon it was 67%; with SNB-75 CNS, 80.6%; in the test with SNB-19 CNS it was 82.7%; in the test with U251 CNS it was 67%; in the test with PC-3 prostate, 90.6%. In addition, the growth was 78.9% in the test with SK-MEL-5 melanoma; 77.5% in the test on UACC-62 melanoma; 82.5% with LOX IMVI melanoma; 89.1% with SK-MEL-28 melanoma; 90% in the test on SK-MEL-2 melanoma; 66.9% with EKVX NSCLC. The growth in the test with SN12C renal was 78.2%; in the test on UO-31 renal it was 60.1%; in the test on TK-10 renal, 98.3%; in the test on ACHN renal, 65.9%; in the test on CAKI-1 renal, 91.8%; with CCRF-CEM leukemia it was 76.7%. Moreover, the growth in the test with MOLT-4 leukemia is 67.6%.
As for `Cc1cnc(C(=O)Nc2nc3ccc(S(=O)(=O)Nc4ccc(C5(C(F)(F)F)CC5)cc4)cc3[nH]2)cn1`, the growth in the test with HCT-15 colon is 20.6%; in the test with HT29 colon it was 9.04% (active); in the test on SNB-75 CNS, -7.96% (active); in the test on SNB-19 CNS, 30.1%; with U251 CNS, 21.8%; in the test on PC-3 prostate, 18%. Moreover, the growth in the test with SK-MEL-5 melanoma is -3.91% (active); in the test with UACC-62 melanoma, 35.3%; in the test with LOX IMVI melanoma it was 35.1%; in the test on SK-MEL-28 melanoma, 54.1%; in the test on SK-MEL-2 melanoma, 37.9%; in the test on EKVX NSCLC, 59.1%. For the same compound, the growth with SN12C renal was 34.5%; in the test on UO-31 renal it was 38.7%; in the test on TK-10 renal, 32.1%; in the test on ACHN renal, 48.2%; in the test with CAKI-1 renal, 22.6%; with CCRF-CEM leukemia it was 11.1%. Moreover, the growth with MOLT-4 leukemia is 20%.
As to `COc1ccc(-c2nc3sccn3c2/C=C/C(=O)c2ccc3c(c2)OCO3)cc1`, the growth in the test on HCT-15 colon was 59.3%; in the test on HT29 colon, 85%; in the test on SNB-75 CNS, 72.3%; in the test on SNB-19 CNS, 80.6%; in the test with U251 CNS it was 55.1%; with PC-3 prostate, 58.6%. In addition, the growth in the test with SK-MEL-5 melanoma was 78.7%; with UACC-62 melanoma it was 57.2%; in the test with LOX IMVI melanoma, 38.4%; in the test on SK-MEL-28 melanoma, 105%; in the test on SK-MEL-2 melanoma, 87.4%; with EKVX NSCLC, 85.4%. Also, the growth is 86.1% in the test with SN12C renal; 73.5% in the test on UO-31 renal; 119% in the test with TK-10 renal; 73.3% with ACHN renal; 78.3% in the test with CAKI-1 renal; 18.3% in the test on CCRF-CEM leukemia. Besides, in the test with MOLT-4 leukemia, the growth is 37.3%.
For the compound `CCN(CC)CCn1c(=O)c2cc(OC)c(OC)cc2c2ccc3cc4c(cc3c21)OCO4`, the growth is 54.7% in the test on HCT-15 colon; 17.1% in the test on HT29 colon; 47.9% in the test with SNB-75 CNS; 27.1% with SNB-19 CNS; 22.7% in the test on U251 CNS; 48% in the test on PC-3 prostate. For the same compound, the growth was 36.1% in the test with SK-MEL-5 melanoma; 16.8% with UACC-62 melanoma; -42.2% (active) with LOX IMVI melanoma; 53.4% in the test with SK-MEL-28 melanoma; 93.2% in the test on SK-MEL-2 melanoma; 83.9% in the test on EKVX NSCLC. Also, the growth in the test on SN12C renal was 32.9%; in the test on UO-31 renal, 22.8%; in the test with TK-10 renal, 67.6%; in the test with ACHN renal, 10.2%; with CAKI-1 renal, 17.3%; in the test on CCRF-CEM leukemia, 2.85% (active). Besides, the growth in the test with MOLT-4 leukemia was -9.32% (active).
For the compound `O=C(Nc1ccc(Cl)cc1)c1cc(NCc2cc(O)ccc2O)ccc1O`, the growth in the test with HCT-15 colon is 68.5%; in the test with HT29 colon, 88.6%; in the test with SNB-75 CNS, 101%; in the test with SNB-19 CNS it was 91.4%; in the test with U251 CNS, 71.8%; in the test with PC-3 prostate, 45.2%. Also, the growth in the test on SK-MEL-5 melanoma is 82.9%; in the test on UACC-62 melanoma, 65.5%; with LOX IMVI melanoma, 84.3%; with SK-MEL-28 melanoma, 99.2%; with SK-MEL-2 melanoma, 78.8%; in the test on EKVX NSCLC, 94.1%. The growth in the test with SN12C renal is 76.1%; in the test on UO-31 renal it was 52.2%; in the test on TK-10 renal it was 97.3%; with ACHN renal it was 89.6%; in the test with CAKI-1 renal, 99.5%; with CCRF-CEM leukemia, 5.54% (active). In addition, the growth in the test with MOLT-4 leukemia was 59.8%.

These data come from PubChem BioAssay (NCI).
